High-throughput results (PubChem)
Hits are enriched below; roughly 4.6% of the tested compounds scored in any of these assays.
TIM10 inh: inhibits growth of TIM10 yeast strain | S. cerevisiae TIM10 strain growth, BacTiter-Glo luminescence, 24 h | inhibition, % at 10 µM | 330,000 compounds, 1.4% hits | AID 463195;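 active = inhibition of 40% or more at the single tested concentration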;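 note: wild-type TIM10 isogenic control strain grown at permissive 25 °C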
tim23-1 inh: inhibits growth of tim23-1 mutant yeast; 330,000 compounds, 1.3% hits; AID 463212; S. cerevisiae tim23-1 growth, BacTiter-Glo luminescence, 24 h; inhibition, % at 20 µM;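 active = growth inhibition of the mutant yeast at or above 50%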;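 note: temperature-sensitive mutant grown at 25 °C; plate controls were DMSO-treated mutant yeast for no effect and medium wells lacking yeast for full effect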
PfHsp90 yeast 2: inhibits growth of yeast expressing Plasmodium falciparum Hsp90 | S. cerevisiae expressing PfHsp90, BacTiter-Glo ATP, 48 h; yeast lacking PDR1 and PDR3 efflux regulators | inhibition, % at 9.4 µM | 310,000 compounds, 0.32% hits | AID 504621;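 active = every replicate shows inhibition above about 80%, whatever the replicate mean, limit read from the data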;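 note: 0% = DMSO neutral controls and 100% = 20 µM radicicol positive controls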
NALP3 yeast inh: blocks the NALP3 inflammasome reconstituted in yeast; 330,000 compounds, 0.39% hits; inhibition, % at 10 µM; Yeast reconstituted NLRP3/ASC/caspase-1, beta-gal luminescence, 24 h; AID 2825;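 active = inhibition of 50% or more; inactive = inhibition below 50%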;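 note: plate controls were induced DMSO wells for no effect and uninduced yeast grown without galactose for full effect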
tim10-1 inh: inhibits growth of tim10-1 mutant yeast | 330,000 compounds, 2.2% hits | AID 463190 | S. cerevisiae tim10-1 ts strain growth, BacTiter-Glo, 24 h | inhibition, % at 20 µM;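 active = inhibition of at least 40%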;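 note: mutant grown at 25 °C; 0% = DMSO wells with yeast and 100% = wells holding no yeast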
SKKanGAS inh: blocks kanamycin growth of S. pyogenes SKKanGAS strain; BacTiter-Glo, 6 h; inhibition, % at 7.5 µM; 300,000 compounds, 1.3% hits; AID 1662;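 active = mean replicate score, as percent of positive control median, at least 50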;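 note: strain carries kanamycin resistance gene driven by streptokinase promoter and grows in 40 µg/ml kanamycin; loss of luminescence reflects streptokinase promoter inhibition or plain growth inhibition; 0% = median of DMSO wells and 100% = positive control at its reference dose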
tim10-1 confirm: tim10-1 yeast growth inhibition, confirmed. inhibition, % at 20 µM. 7,400 compounds, 56% hits. S. cerevisiae tim10-1 ts strain growth, BacTiter-Glo, 24 h. shares compounds with tim10-1 inh;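 active = inhibition of yeast growth at or above a set limit in either of two repeat tests at 20 µM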;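 note: tim10-1 mutant grown at permissive 25 °C to find synthetic lethal compounds; 0% = DMSO yeast wells and 100% = medium wells without yeast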
tim10 confirm: confirmation of TIM10 yeast growth inhibitors. shares compounds with TIM10 inh. S. cerevisiae tim10 strain growth, BacTiter-Glo luminescence, 24 h. inhibition, % at 10 µM. 4,600 compounds, 63% hits;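 active = inhibition of yeast growth at or above a set limit in either of two replicates at 10 µM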;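 note: this counterscreen used the strain with wild-type TIM10; 0% = yeast with DMSO and 100% = medium wells lacking yeast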
tim23-1 conf: confirmation of tim23-1 mutant yeast growth inhibitors; shares compounds with tim23-1 inh; S. cerevisiae tim23-1 growth, BacTiter-Glo luminescence, 24 h; inhibition, % at 20 µM; 4,400 compounds, 83% hits; AID 463218;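 active = inhibition above about 39% in either of two replicate wells at 20 µM, limit read from the data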;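 note: temperature-sensitive tim23-1 mutant grown at 25 °C; 0% = DMSO wells with yeast and 100% = medium wells without yeast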
Numbers without * were called inactive.

Screening COc1ccc(OCCCC(=O)ON=C(N)c2ccccc2Cl)cc1 returned TIM10 inh 39, tim23-1 inh 31, PfHsp90 yeast 2 -12, NALP3 yeast inh 20 and tim10-1 inh 24.
Screening COCCn1c(=O)[nH]c2cc(C(=O)N3CCN(c4cccc(C)c4C)CC3)ccc2c1=O returned TIM10 inh -3, tim23-1 inh 1, PfHsp90 yeast 2 -20, NALP3 yeast inh 23, tim10-1 inh -1 and SKKanGAS inh 0.
COc1ccc(CCCNC(=O)C2CCC(=O)N(CC3CCCCC3)C2)cc1 (stereo unspecified) was read as TIM10 inh 14, tim23-1 inh 18, PfHsp90 yeast 2 7, NALP3 yeast inh -11, tim10-1 inh 17 and SKKanGAS inh 38.
For COc1ccc(Cl)cc1NC(=O)CSc1nc(Nc2ccccc2)nc(N2CCOCC2)n1 the results were TIM10 inh -10, tim23-1 inh 7, PfHsp90 yeast 2 -1, NALP3 yeast inh 9, tim10-1 inh 1 and SKKanGAS inh 24.
Screening O=C(COC(=O)CNC(=O)C1CCCCC1)Nc1ccc(Cl)cn1 returned TIM10 inh 7, tim23-1 inh 0, NALP3 yeast inh 0, tim10-1 inh 17 and SKKanGAS inh 5.
CC(=O)c1cc(C)c(OC(=O)c2ccccc2)c(C)c1 was read as PfHsp90 yeast 2 -5.
`COc1ccc(C(=O)Nc2ccc(S(=O)(=O)N3CCN(C)CC3)cc2)cc1` gave TIM10 inh 5, tim23-1 inh -9, PfHsp90 yeast 2 2, NALP3 yeast inh 20, tim10-1 inh 5 and SKKanGAS inh 1.
For O/N=C(\c1ccc(Cl)cc1)c1cc2ccccc2o1 the results were TIM10 inh 53*, tim23-1 inh 67*, PfHsp90 yeast 2 -44, NALP3 yeast inh 9, tim10-1 inh 46*, SKKanGAS inh 13, tim10-1 confirm 67*, tim10 confirm 60* and tim23-1 conf 64*.
For Fc1ccc(NC(=S)NCCc2ccccc2)c(F)c1F the results were TIM10 inh 41*, tim23-1 inh 51*, PfHsp90 yeast 2 3, NALP3 yeast inh 37, tim10-1 inh 40*, SKKanGAS inh 13, tim10-1 confirm 19, tim10 confirm 35* and tim23-1 conf 49*.
For O=C1OC(CC(=O)N(Cc2nnc(-c3ccc(Cl)cc3)o2)C2CC2)c2ccccc21 (stereo unspecified) the results were TIM10 inh -14, tim23-1 inh -1, PfHsp90 yeast 2 1, NALP3 yeast inh 9 and tim10-1 inh -9.
For Cc1ccc(C(=O)O/N=C(\N)c2ccccc2)c(Cl)c1 the results were TIM10 inh 74*, tim23-1 inh 83*, PfHsp90 yeast 2 -2, NALP3 yeast inh 36, tim10-1 inh 71*, SKKanGAS inh -4, tim10-1 confirm 59*, tim10 confirm 81* and tim23-1 conf 86*.
Screening O=C(NC(=S)NCc1ccccc1)c1ccccc1F returned TIM10 inh 22, tim23-1 inh 51*, PfHsp90 yeast 2 -12, NALP3 yeast inh -4, tim10-1 inh 40*, SKKanGAS inh 1, tim10-1 confirm 27* and tim23-1 conf 25.
`NC(=O)c1cc(Br)cc2c3c([nH]c12)CCCC3` gave TIM10 inh 56*, tim23-1 inh 76*, PfHsp90 yeast 2 -3, NALP3 yeast inh 20, tim10-1 inh 69*, SKKanGAS inh 18, tim10-1 confirm 58*, tim10 confirm -8 and tim23-1 conf 62*.
Cc1ccc(Cl)cc1NC(=O)CC(O)(C(F)(F)F)C(F)(F)F was read as TIM10 inh 39, tim23-1 inh 53*, PfHsp90 yeast 2 -5, NALP3 yeast inh 24, tim10-1 inh 55*, SKKanGAS inh 12, tim10-1 confirm 57* and tim23-1 conf 56*.
CC(=O)c1cccc(NC(=O)C2CCCCC2)c1 was read as TIM10 inh 7, tim23-1 inh 18, PfHsp90 yeast 2 8, NALP3 yeast inh 20, tim10-1 inh 22 and SKKanGAS inh -4.
CCCN(CCC)C1=N/C(=C\c2ccco2)C(=O)N1c1ccccc1 was read as TIM10 inh 15, tim23-1 inh 48, PfHsp90 yeast 2 3, NALP3 yeast inh 9, tim10-1 inh 35 and SKKanGAS inh 0.
Screening O=C(NCC1CCCCC1)c1cccc([N+](=O)[O-])c1 returned TIM10 inh -8, tim23-1 inh 21, PfHsp90 yeast 2 12, NALP3 yeast inh 28, tim10-1 inh 3 and SKKanGAS inh -5.
O=C(O)c1cc(Cl)c(Cl)cc1C(=O)NCc1ccco1 was read as TIM10 inh 5, tim23-1 inh -4, PfHsp90 yeast 2 1, NALP3 yeast inh 1, tim10-1 inh -1 and SKKanGAS inh 0.
Oc1c(C(c2cccs2)N2CCN(c3ccccc3)CC2)ccc2cccnc12 (stereo unspecified) was read as TIM10 inh 1, tim23-1 inh 59*, NALP3 yeast inh 15, tim10-1 inh 56*, tim10-1 confirm 40* and tim23-1 conf 78*.
Screening CC1CCCCN1S(=O)(=O)c1ccc(NC(=O)c2cccs2)cc1 (stereo unspecified) returned TIM10 inh 51*, tim23-1 inh 54*, PfHsp90 yeast 2 -6, NALP3 yeast inh -1, tim10-1 inh 54*, SKKanGAS inh 3, tim10-1 confirm 48*, tim10 confirm 52* and tim23-1 conf 71*.
Screening Cc1cc2c3c(c1)C(C)CC(C)(C)N3C(=O)C2=C(C#N)C#N (stereo unspecified) returned TIM10 inh 59*, tim23-1 inh -44, PfHsp90 yeast 2 8, NALP3 yeast inh 14, tim10-1 inh 57*, SKKanGAS inh 6, tim10-1 confirm 46* and tim10 confirm 49*.
O=C1Nc2ccccc2/C1=N\N=C\C1=C(N2CCOCC2)C(=C\c2ccccc2)/CC1 was read as TIM10 inh 47*, tim23-1 inh 58*, PfHsp90 yeast 2 6, NALP3 yeast inh -6, tim10-1 inh 61*, SKKanGAS inh 27, tim10-1 confirm 52*, tim10 confirm 36* and tim23-1 conf 51*.
Screening Cc1cc(C)n2nc(C(=O)OCC(=O)Nc3ccc(C)c(S(=O)(=O)N4CCOCC4)c3)nc2n1 returned TIM10 inh -5, tim23-1 inh 5, PfHsp90 yeast 2 6, NALP3 yeast inh 16 and tim10-1 inh -7.
